From PubChem BioAssay
Records with an inconclusive call do not appear. Calls of active or inactive are those of the source.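 The calls were made as follows, unless noted: active = RAM network inhibition above 8.4% in each of two replicates, 3 SD over the compound average; inconclusive = above 8.4% inhibition in only one replicate; inactive = 8.4% inhibition or less in each replicate.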

Columns and labels:
[1] = HUVEC growth inhibition – cell-based, human, primary screen (AID 575;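 active = viability at or below 30% in both replicate assays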;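 also: 100% = median of untreated cell wells with 0.1% DMSO on each plate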); conditions: HUVEC proliferation, CellTiter-Glo luminescence, 72 h; at 10 µM; stronger effect = lower value
[2] = growth inhibitors of H69AR lung tumor, primary screen, human, duplicate replicates (AID 580;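 active = viability at or under a set limit in both replicates, limit being median viability minus 3 SD, cut at about 48% in these data, passing the limit was not always enough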;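 also: 100% = mean luminescence of untreated wells and 0% = no signal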); conditions: H69AR lung tumor cells viability, ATP luminescence, 72 h; at 10 µM; stronger effect = lower value
[3] = reversal of MRP1-mediated doxorubicin resistance, pilot screen, H69AR cells, doxorubicin co-treatment (AID 601;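 active = viability loss from added drug above about 55%, and viability with drug at most 40%, in both replicates, limit read from the data, passing the limit was not always enough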); conditions: CellTiter-Glo, 72 h, at 10 µM; for differential viability (reversal): stronger effect = higher value
[4] = 384-well plate pilot, post-Golgi transport modulator project, inhibition of yeast transport mutant growth (AID 636; in the data active = inhibition above about 31%); conditions: absorbance 615 nm, about 18 h, stronger effect = higher value
[5] = growth suppression of yeast trafficking mutant, preliminary HTS, modulators of trafficking downstream of Golgi apparatus project, 1536-format plate, OD 615 nm (AID 637; in the data active = inhibition above about 30%); conditions: yeast transport mutant growth, absorbance 615 nm, 18 h; stronger effect = higher value
[6] = OD615 S. cerevisiae growth inhibition, permissive medium, pilot counter-assay, permissive growth control for S. cerevisiae lifespan shortening project (AID 705;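 active = growth inhibition above 25% in both replicates, a cutoff set 3 SD above the mean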); conditions: OD615, 24 h, at 10 µM, stronger effect = higher value
[7] = Restrictive medium S. cerevisiae growth inhibition, OD615, pilot screen of yeast lifespan reduction project, restrictive growth control (AID 706;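 active = growth inhibition above a set limit, 3 SD over mean compound inhibition, in both replicates, cut at about 43% in these data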;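 also: modified DeaD lifespan yeast strain shifted to restrictive glucose medium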); conditions: OD615, 48 h, at 10 µM, stronger effect = higher value
[8] = viability gain of MRP-1-high H69AR cells under doxorubicin, pilot screen, MRP-1 activator project, CellTiter-Glo, duplicate (AID 807;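 active = viability increase at or above a cutoff of the median across tested compounds plus 3 SD, cut at about 8.5% in these data, passing the limit was not always enough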;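 also: compound pretreatment 18-22 h then 72 h combined with doxorubicin; 0% = doxorubicin alone and 100% = vehicle without doxorubicin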); conditions: H69AR viability with doxorubicin, CellTiter-Glo luminescence; at 10 µM; stronger effect = higher value
[9] = growth suppression of beta-catenin knockout HCT116, pilot screen, human colon tumor cells (AID 823;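 active = cell viability at or below a set limit in both duplicate runs, the limit being the all-compound median minus 4 SD, cut at about 23% in these data, passing the limit was not always enough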;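 also: 0% = wells killed by 20 µM Hyamine and 100% = untreated DMSO cell wells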); conditions: CellTiter-Glo, 60 h, at 10 µM, stronger effect = lower value
[10] = growth suppression of PTEN-deleted HCT116, pilot screen, cell-based, HCT116 clonal line, CellTiter-Glo (AID 824;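 active = viability at or below 27.92% in each of two runs, the all-compound median minus 4 SD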;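 also: 0% = 20 µM Hyamine control and 100% = vehicle cell control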); conditions: 60 h, at 10 µM, stronger effect = lower value
[11] = inhibitors of the yeast RAM network, pilot screen, dse1pr::URA3 reporter, 5-FOA selection (AID 869;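 active = inhibition over a set limit, the all-compound mean plus 3 SD, in both replicate runs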;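 also: 0% = DMSO wells with no growth and 100% = 10 µM 1-NA-PP1 with full growth; RAM network block rescues cells from 5-FOA so hits raise OD615 growth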); conditions: S. cerevisiae dse1pr::URA3 5-FOA growth, OD615, 2 d; at 10 µM; stronger effect = higher value; strain carries analog-sensitive mutant Cbk1 kinase
[12] = RAM signaling pathway blockade in yeast – S. cerevisiae, Pdr1DBD-CYC8 efflux-inhibited sensitized strain, primary screen (AID 1298);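 also: 0% = DMSO untreated cells without growth and 100% = 10 µM 1-NA-PP1 full growth; higher means more yeast growth rescued from 5-FOA killing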; conditions: S. cerevisiae cbk1-as DSE1-URA3 strain, 5-FOA growth OD615, 2 d; at 50 µM; stronger effect = higher value
[13] = H69AR cells + 2 uM doxorubicin, measured here: viability with 2 uM doxorubicin, stronger effect = lower value
[14] = H69AR cells, compound alone cytotoxicity

| Compound | viability [1] | viability [2] | differential viability (reversal) ([3]; H69AR cells + 2 uM doxorubicin) | viability [3, 13] [%] | viability [3, 14] [%] | inhibition [4] | inhibition [5] | growth inhibition [6] | growth inhibition [7] | viability increase [8] | viability [9] | viability [10] | inhibition [11] | RAM network inhibition [12] |
| --- | --- | --- | --- | --- | --- | --- | --- | --- | --- | --- | --- | --- | --- | --- |
| CCCN1CCN(C(=O)c2cn(CC(C)C)c(=O)c3cc(OC)c(OC)cc23)CC1 | 93.1% (inactive) | 78% (inactive) | -0.945% (inactive) | 78.9 | 78 | -4.74% (inactive) | 4.92% (inactive) | -19.2% (inactive) | -0.27% (inactive) | -2.46% (inactive) | 100% (inactive) | 88.4% (inactive) | 2.42% (inactive) | 2.08% (inactive) |
| O=C(CCCCCn1c(=O)[nH]c2ccsc2c1=O)N1CCCCC1 | 102% (inactive) | 95% (inactive) | 5.84% (inactive) | 89.2 | 95 | -2.5% (inactive) | 7.62% (inactive) | 1.02% (inactive) | -1.91% (inactive) | -1.28% (inactive) | 96.9% (inactive) | 99% (inactive) | 0.36% (inactive) | -0.43% (inactive) |
| COCCn1c(=O)[nH]c2cc(C(=O)N3CCN(c4ccccc4OC)CC3)ccc2c1=O | 110% (inactive) | 85.8% (inactive) | -5.65% (inactive) | 91.4 | 85.8 | -4.87% (inactive) | 0.32% (inactive) | -3.6% (inactive) | -7.11% (inactive) | -0.61% (inactive) | 104% (inactive) | 99% (inactive) | 1.2% (inactive) | 6.96% (inactive) |
| CCCCC(NC(C)=O)c1nc2ccccc2n1CCC (stereo not drawn) | 93.9% (inactive) | 100% (inactive) | 10.6% (inactive) | 89.7 | 100 | 1.32% (inactive) | 7.62% (inactive) | -5.8% (inactive) | -2.95% (inactive) | -0.99% (inactive) | 93.6% (inactive) | 93.3% (inactive) | 1.44% (inactive) | -0.69% (inactive) |
| CCn1cc(C(=O)NCC2COc3ccccc3O2)c2cc(OC)c(OC)cc2c1=O (stereo not drawn) | 77.5% (inactive) | 79.3% (inactive) | 0.385% (inactive) | 79 | 79.3 | -6.05% (inactive) | 0.16% (inactive) | -11.4% (inactive) | -33.2% (inactive) | -4.69% (inactive) | 97.9% (inactive) | 86.7% (inactive) | 0.96% (inactive) | 3.33% (inactive) |
| Cc1nnc(N(Cc2ccco2)C(=O)c2cccc(C#N)c2)s1 | 84.1% (inactive) | 94.6% (inactive) | -3.37% (inactive) | 97.9 | 94.6 | -1.69% (inactive) | -6.35% (inactive) | -6.52% (inactive) | 6.42% (inactive) | -0.66% (inactive) | 103% (inactive) | 98.5% (inactive) | 1.8% (inactive) | 4.13% (inactive) |
| Cc1ccc(S(=O)(=O)c2nc(-c3ccco3)oc2SCC(=O)NCC2CCCO2)cc1 (stereo not drawn) | 101% (inactive) | 92.8% (inactive) | 6.32% (inactive) | 86.4 | 92.8 | -0.13% (inactive) | -3.02% (inactive) | 0.025% (inactive) | 0.35% (inactive) | -2.88% (inactive) | 101% (inactive) | 104% (inactive) | 1.47% (inactive) | 2.72% (inactive) |
| Cn1ccnc1C(O)c1ccco1 (stereo not drawn) | 101% (inactive) | 103% (inactive) | 13.1% (inactive) | 89.5 | 103 | -5.39% (inactive) | 1.43% (inactive) | -5.51% (inactive) | -3.72% (inactive) | -0.09% (inactive) | 102% (inactive) | 103% (inactive) | 0.74% (inactive) | 3.14% (inactive) |
| CC(C(=O)Oc1ccc2c(c1)OCO2)N1C(=O)c2ccccc2C1=O (stereo not drawn) | 79.5% (inactive) | 84.3% (inactive) | -10.1% (inactive) | 94.4 | 84.3 | -1.69% (inactive) | 1.27% (inactive) | -0.745% (inactive) | 13.1% (inactive) | -1.6% (inactive) | 99.3% (inactive) | 105% (inactive) | 1.38% (inactive) | 0.12% (inactive) |
| O=C(NCc1cccs1)C(Cc1ccccc1)NS(=O)(=O)c1cccs1 (stereo not drawn) | 95.7% (inactive) | 91.7% (inactive) | 4.5% (inactive) | 87.2 | 91.7 | -3.16% (inactive) | 5.08% (inactive) | -17.7% (inactive) | -8.73% (inactive) | -1.46% (inactive) | 94.3% (inactive) |  | 1.43% (inactive) | 4.56% (inactive) |
| COC(=O)C1CCN(C(=O)CSc2nnc(-c3ccncc3)o2)CC1 | 101% (inactive) | 81.8% (inactive) | -7.18% (inactive) | 89 | 81.8 | 1.43% (inactive) | 19.1% (inactive) | -0.605% (inactive) | -6.21% (inactive) | 1.44% (inactive) | 102% (inactive) | 102% (inactive) | 1.91% (inactive) | -1.1% (inactive) |
